Test results as given in PubChem BioAssay (NCI).
The panel holds about 83,000 compounds, 20% with a hit somewhere; the sample as a whole holds those more often.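 96-well plates, one dose, 48 hours. Percent growth reported; active if below 10.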 The source made the active and inactive calls.

How the values were obtained:
Test in all cases: NCI-60 one-dose screen, 48 h (100 = growth as untreated, 0 = no growth, -100 = all killed)
Conditions in all cases: 10 µM unless noted
HCT-15 colon = test system: HCT-15 colon
HT29 colon = test system: HT29 colon
SNB-75 CNS = test system: SNB-75 CNS
SNB-19 CNS = test system: SNB-19 CNS
U251 CNS = test system: U251 CNS
PC-3 prostate = test system: PC-3 prostate
SK-MEL-5 melanoma = test system: SK-MEL-5 melanoma
UACC-62 melanoma = test system: UACC-62 melanoma
LOX IMVI melanoma = test system: LOX IMVI melanoma
SK-MEL-28 melanoma = test system: SK-MEL-28 melanoma
SK-MEL-2 melanoma = test system: SK-MEL-2 melanoma
EKVX NSCLC = test system: EKVX NSCLC
SN12C renal = test system: SN12C renal
UO-31 renal = test system: UO-31 renal
TK-10 renal = test system: TK-10 renal
ACHN renal = test system: ACHN renal
CAKI-1 renal = test system: CAKI-1 renal
A498 renal = test system: A498 renal
CCRF-CEM leukemia = test system: CCRF-CEM leukemia
MOLT-4 leukemia = test system: MOLT-4 leukemia

Measured: growth

O=C(CN1CCCCC1)Nc1nc(-c2cc3ccccc3oc2=O)cs1
inactive: HCT-15 colon 102% | HT29 colon 100% | SNB-75 CNS 82.4% | SNB-19 CNS 100% | U251 CNS 97.4% | PC-3 prostate 97.8% | SK-MEL-5 melanoma 96% | UACC-62 melanoma 91.7% | LOX IMVI melanoma 101% | SK-MEL-28 melanoma 102% | SK-MEL-2 melanoma 112% | EKVX NSCLC 96.1% | SN12C renal 96.1% | UO-31 renal 82.9% | TK-10 renal 138% | ACHN renal 100% | CAKI-1 renal 95.9% | A498 renal 97.3% | CCRF-CEM leukemia 102% | MOLT-4 leukemia 98.9%

c1cc2c(ccc3[nH]c(-c4ccc5[nH]ncc5c4)c4c(c32)CCCC4)n1
inactive: HCT-15 colon 61.6% | HT29 colon 51.7% | SNB-75 CNS 62.1% | SNB-19 CNS 44.5% | U251 CNS 36.8% | PC-3 prostate 28.4% | SK-MEL-5 melanoma 61.7% | UACC-62 melanoma 54.6% | LOX IMVI melanoma 61.5% | SK-MEL-28 melanoma 67.3% | SK-MEL-2 melanoma 83.6% | EKVX NSCLC 62.7% | SN12C renal 46% | UO-31 renal 53.3% | TK-10 renal 80.2% | ACHN renal 32.3% | CAKI-1 renal 69.8% | A498 renal 74.3% | CCRF-CEM leukemia 13.6%
active: MOLT-4 leukemia -0.124%

COc1ccc(C2=C(Br)C(=O)c3nc(C)ccc3C2=O)cc1
inactive: HCT-15 colon 93.1% | HT29 colon 110% | SNB-75 CNS 93.8% | SNB-19 CNS 94.9% | U251 CNS 94% | PC-3 prostate 80% | SK-MEL-5 melanoma 91.6% | UACC-62 melanoma 88.5% | LOX IMVI melanoma 95.4% | SK-MEL-28 melanoma 107% | SK-MEL-2 melanoma 102% | EKVX NSCLC 94.4% | SN12C renal 92.8% | UO-31 renal 69.9% | TK-10 renal 71.7% | ACHN renal 17% | CAKI-1 renal 81.2% | A498 renal 88.7% | CCRF-CEM leukemia 30.1% | MOLT-4 leukemia 41.4%

COc1ccc(C/C(C)=C(\c2ccc(Cl)cc2)c2ccc(OCCN3CCCCC3)cc2)cc1
inactive: HCT-15 colon 84.3% | HT29 colon 81.2% | SNB-75 CNS 89.3% | SNB-19 CNS 93.5% | U251 CNS 92.1% | PC-3 prostate 94.6% | SK-MEL-5 melanoma 107% | UACC-62 melanoma 83.8% | LOX IMVI melanoma 104% | SK-MEL-28 melanoma 101% | SK-MEL-2 melanoma 97% | EKVX NSCLC 102% | SN12C renal 94.3% | UO-31 renal 73.9% | TK-10 renal 97% | ACHN renal 92.3% | CAKI-1 renal 86.9% | A498 renal 120% | CCRF-CEM leukemia 90.1% | MOLT-4 leukemia 75.4%
